Y pestis TopoI: inhibitors of Yersinia pestis topoisomerase I. actives 0.064% (n = 360,000). Y. pestis Topo-I cleavage product accumulation, plate reader. activity, % at 10 µM; in the data active means activity above about 50%, passing the limit was not always enough
Mtb hypoxia rep: Mtb hypoxia fluorescent reporter inhibition. M. tuberculosis hypoxia-regulated fluorescent reporter, fluorescence. AID 1159583. actives 0.1% (n = 300,000). fluorescence inhibition, % (concentration not given with the values); in the data active means fluorescence inhibition mostly above about 23%, no sharp cut-off; inactive means mostly below about 17%
Mtb BioA inh: BioA (M. tuberculosis) enzyme inhibition; purified M. tuberculosis BioA enzyme, plate reader; inhibition, % at 9.99 µM; actives 0.096% (n = 360,000); AID 602481; in the data active means inhibition above about 40%
ugtP null kill: kills S. aureus RN4220 lacking UgtP; growth inhibition, % (no concentration beside the values); S. aureus RN4220 ugtP deletion, OD600 growth, 16 h; actives 0.54% (n = 330,000); AID 1259309; in the data active means growth inhibition above about 68%;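 further: plate controls were untreated wells for no effect and antibiotic for full effect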
TcdB inh: inhibitors of Clostridioides difficile toxin B glycohydrolase | TcdB glycohydrolase enzymatic assay, plate reader | inhibition, % at 9.99 µM | actives 0.24% (n = 350,000) | AID 652162; in the data active means inhibition above about 10%
Sa RN4220 lethal: kills Staphylococcus aureus RN4220. S. aureus RN4220 growth, OD600, 16 h. inhibition, % (concentration not given with the values). actives 0.33% (n = 330,000). AID 1259311; in the data active means inhibition above about 85%;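 further: plate controls were untreated cells for no effect and reference antibiotic for full effect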
Starred values were filed as active, the others as inactive; nt = no result shown; ! = a repeat was not active. Most compounds without a hit are left out; they make up all but 0.75% or so of the library.

SMILES	Y pestis TopoI	Mtb hypoxia rep	Mtb BioA inh	ugtP null kill	TcdB inh	Sa RN4220 lethal
CCN(CC)c1nc2ccccc2n(Cc2cccc(OC)c2)c1=O	36.2	11.7	-0.8	91.0*	-1.3	-5.8
Cc1cc(-c2ccc(NS(=O)(=O)c3ccccc3)c(C)c2)ccc1NS(=O)(=O)c1ccccc1	-5.2	6.0	-0.9	19.1	11.9*	-3.3
Cc1ccccc1NC(=S)NC(=O)CCc1ccccc1	13.0	24.6	2.1	85.5*	nt	3.2
CC(C)c1ccc(NS(=O)(=O)c2cccc3cccnc23)cc1	17.6	-4.8	-0.1	-11.7	0.8	12.0
Cc1cc(C)cc(NC(=O)COC(=O)CCCNC(=O)c2ccc(Cl)cc2)c1	20.0	5.4	nt	98.7*	-0.6	-3.8
Nc1ncnc2c1ncn2C1CC(O)C(COP(=O)(O)O)O1 (centres undefined)	nt	-1.0	nt	6.1	nt	11.2
S=C(NCCc1ccccc1)NN=Cc1cccs1	nt	13.9	nt	1.0	nt	-1.9
COc1ccc(N=Nc2c(C)[nH]c3ccccc23)cc1	-7.7	14.1	0.0	81.7*	1.5	-2.0
Cc1cccc(N(Cc2ccccc2)C(=O)CCl)c1	5.1	36.0*	nt	5.7	0.5	3.9
CCOC(=O)c1cc2ccc3ccccc3c2s1	-7.0	10.4	4.5	87.6*	nt	12.3
Cc1ccc(S(=O)(=O)Oc2ccccc2/C=C2\SC(=O)NC2=O)cc1	0.8	-11.1	nt	42.9	10.6*	52.9
Cc1ccc(C=NNC(=O)c2cc(OCC(F)(F)F)ccc2OCC(F)(F)F)cc1	nt	nt	nt	2.9	nt	-2.6
O=C(N[C@@H](Cc1c[nH]c2ccccc12)C(=O)O)C1CCN(S(=O)(=O)c2ccc(Cl)cc2)CC1	8.9	-3.9	2.4	7.7	0.5	3.6
Cc1ccc(C(=O)NCCc2cccc(Cl)c2)cc1[N+](=O)[O-]	11.6	-12.6	nt	0.9	-0.7	2.2
COC(=O)c1ccc(C=NNC(=S)NCCN2CCOCC2)cc1	nt	2.1	nt	19.3	nt	9.3
CC(=NNc1ccccn1)c1ccc(OC(F)F)cc1	nt	-14.8	nt	92.6*	nt	2.7
Cc1cc(Br)c2c(c1)/C(=C/C(=O)c1cccs1)C(=O)N2	-16.1	9.3	nt	-7.3	0.5	3.5
O=C(CCSCc1ccc(Cl)cc1)NCCC1=CCCCC1	65.1*	8.6	nt	5.0	-0.4	1.5
CCn1nc(/C=C/c2ccccc2)nc2c(=O)n(C)c(=O)nc1-2	0.7	15.7	nt	98.9*	-0.7	97.6*
C/C(CCc1ccccc1)=N\NC(=O)C1C2CCCCC21 (centres undefined)	-1.3	nt	nt	nt	10.8*	nt
CCn1c(=O)c(C(=O)Nc2nc3ccccc3[nH]2)c(O)c2ccccc21	17.7	-1.2	1.4	100.4*	nt	99.7*
Clc1ccc(OCCSc2ncccn2)c2ccccc12	4.8	9.8	-5.6	95.7*	nt	1.6
CCCCOC(=O)Nc1nnc(/C=C/c2ccc(OC)cc2)s1	53.3*	2.6	nt	-13.4	-1.0	7.3
COc1ccccc1C=NNC(=O)CC(=O)NC1CCCCC1	nt	14.7	nt	7.7	nt	7.8
O=C(NCc1ccccc1)NC1(C(=O)Nc2ccc3c(c2)OCCO3)CCCCC1	8.2	-0.4	-1.3	-3.3	nt	6.9
SMILES	Y pestis TopoI	Mtb hypoxia rep	Mtb BioA inh	ugtP null kill	TcdB inh	Sa RN4220 lethal
CCC(=O)NC(=S)Nc1ccc(N2CCOCC2)cc1	3.4	13.3	nt	10.0	0.4	6.7
COc1ccc(NC(=O)Nc2cccc3c2OC(CN(C)CC2CCCCC2)C(C)CN(C(C)CO)C3=O)cc1 (centres undefined)	nt	4.2	nt	4.3	nt	6.2
COc1ccc([N+](=O)[O-])cc1C1NN=C(c2ccccc2O)S1 (centres undefined)	-1.9	4.6	0.4	-2.8	nt	3.6
CCOc1ccc(C(=O)C(CN2CCOCC2)c2ccccc2)cc1 (centres undefined)	13.5	13.6	3.9	34.6	nt	16.1
COc1ccc(NC(=O)CSc2nccn2C)cc1S(N)(=O)=O	-6.2	1.4	nt	2.7	11.3*	3.1
Clc1ccc(-c2nc3ccc(Cl)cn3c2Cc2ccccc2)cc1	19.5	nt	-0.6	nt	12.9*	nt
NC1=NC[C@H](Cc2ccc(O)cc2)N1CCC12CC3CC(CC(C3)C1)C2	-9.2	nt	2.4	nt	1.8	nt
Cc1c(C=NNC(=O)C2COc3ccc(C(C)(C)C)cc3O2)c2ccccc2n1C (centres undefined)	nt	-2.3	nt	-19.2	nt	-4.8
[N-]=[N+]=NC(CCN1CCC(NC(=O)OCc2ccccc2)CCC1=O)c1ccccc1 (centres undefined)	nt	3.5	nt	-12.0	nt	1.6
COc1ccc(OC)c(-c2cc(C3CCN(c4cc(Cl)nc(N)n4)CC3)[nH]n2)c1	-3.6	-4.7	1.6	-9.7	nt	2.1
CCCCNC(=O)OC1CC2CCC(=O)N3CCC(C1)C23 (centres undefined)	nt	3.7	nt	-1.0	nt	5.0
Cc1ccc(C)c(NC(=O)CN(C)C(=O)c2ccc(S(=O)(=O)N3CCCCCC3)cc2)c1	20.8	31.3*	1.1	-0.2	0.5	1.5
CC(C)CN(C(=O)COC(=O)c1cc2ccccc2cc1O)c1c(N)n(Cc2ccccc2)c(=O)[nH]c1=O	80.0*	-11.2	-1.9	-0.1	1.5	-3.5
Cc1cccc(C)c1NC(=S)NC(=O)CCc1ccccc1	0.6	4.2	-0.7	4.4	2.4	-0.5
CCN(CC)C(=O)c1ccc(/C=C/c2c[nH]c3ccccc23)[n+](C)c1	-2.1	20.6	nt	1.9	nt	4.9
COc1ccc(C(=O)COC(=O)CNC(=O)c2ccc(C)s2)c(OC)c1	4.9	34.9*	-0.9	7.9	0.7	4.4
CC[C@H](C)[C@H]1CNC(=S)N1CC1CCN(CCCC2CCCC2)CC1	7.6	nt	-2.5	nt	13.1*	nt
CC(=O)Nc1ccc(NC(=O)CC(C)=NNC(=O)c2cccc3ccccc23)cc1	nt	5.7	nt	1.7	nt	1.7
Cc1ccnc(N2C(=O)c3ccccc3C2=O)c1	5.7	5.5	1.8	9.6	14.7*	0.9
COC(=O)CN1C(=O)C2C(C)C3=C4C(CC(C(=O)OC)=CC(C(=O)OC)C4[C@](C)(NC(=O)c4ccccc4)C3=O)C2C1=O (some centres undefined)	nt	9.0	nt	-1.8	nt	3.9
CC(=NNC(=O)c1ccccc1Br)c1ccc(N2CCOCC2)cc1	nt	-1.5	nt	-1.5	nt	-1.2
COc1ccc(CCNc2ccc(C(CC(N)=O)NC(=O)c3ccccc3)cc2[N+](=O)[O-])cc1 (centres undefined)	9.0	16.6	-2.5	-9.5	nt	5.5
C[C@H](CO)N1C[C@H](C)[C@@H](CN(C)CC2CCCCC2)Oc2ccc(NC(=O)CCN3CCOCC3)cc2C1=O	22.6	9.9	-2.0	-1.2	10.4*!	-15.5
C[C@]12CCC3c4ccc(O)cc4CCC3C1CC(O)C2O (some centres undefined)	nt	-4.3	nt	-3.6	nt	6.4
O=C(NC(=S)Nc1ccc2c(c1)OCO2)c1ccc(Cl)cc1	-5.8	9.1	nt	87.7*	nt	5.0

Source: PubChem (several laboratories)
